Experimental data as given in PubChem BioAssay (NCI).
About 79,000 compounds went through this panel and 15% of them were active in at least one assay; those are over-represented in the sample as a whole. Activity calls are given as the source filed them. No stated cut-off is given here; in the data, active means growth inhibition above about 70%; inactive means the rest.

What was measured:
[1] = NCI Yeast Anticancer Drug Screen. Data for the rad52 strain (AID 147);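 further: 0% = growth of vehicle-treated control cultures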; settings: S. cerevisiae rad52 mutant growth inhibition, stronger effect = higher value
Method in brief: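 Here a repair-compromised yeast strain receives each compound; its growth is then quantified and normalised to vehicle-only controls.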

[2] = NCI Yeast Anticancer Drug Screen. Data for the wt1 strain (AID 149);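 further: 0% = growth of vehicle-treated wt1 cultures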; settings: S. cerevisiae wt1 strain (SPY 50644) growth inhibition, stronger effect = higher value
Method in brief: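 Yeast wt1 strain exposed to compounds; growth inhibition measured relative to vehicle-treated controls.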

[3] = NCI Yeast Anticancer Drug Screen. Data for the rad50EPP+ strain (AID 151);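 further: 0% = growth of vehicle-treated control cultures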; settings: S. cerevisiae rad50 mutant strain, stronger effect = higher value
Method in brief: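 Read-out is yeast growth inhibition relative to vehicle; cells used were the rad50EPP+ strain.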

[4] = NCI Yeast Anticancer Drug Screen. Data for the mgt1 strain (AID 153); settings: S. cerevisiae mgt1 mutant growth inhibition, stronger effect = higher value
Method in brief: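 Measured: inhibition of mgt1 yeast growth by compound, normalized to vehicle-treated cultures.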

[5] = NCI Yeast Anticancer Drug Screen. Data for the rad50 strain (AID 155);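 further: 0% = growth of vehicle-only cultures of the same strain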; settings: S. cerevisiae rad50 strain growth inhibition, stronger effect = higher value
Method in brief: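 Yeast carrying a defined DNA repair defect were exposed to test compounds, and growth was compared with vehicle-treated controls to give percent inhibition.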

[6] = NCI Yeast Anticancer Drug Screen. Data for the mec2-1 strain (AID 157); settings: S. cerevisiae mec2-1 strain, stronger effect = higher value
Method in brief: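 Using mec2-1 yeast: add compound, measure growth, express inhibition versus vehicle-treated cultures.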

[7] = NCI Yeast Anticancer Drug Screen. Data for the rad14 strain (AID 159);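 further: 0% = growth of vehicle-treated control cultures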; settings: S. cerevisiae rad14 strain growth inhibition, stronger effect = higher value
Method in brief: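 Yeast cells carrying a defined DNA-repair defect were exposed to compounds, and growth inhibition was calculated relative to vehicle-treated control cultures.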

[8] = NCI Yeast Anticancer Drug Screen. Data for the sgs1 mgt1 strain (AID 161);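 further: 0% = growth of cultures given vehicle only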; settings: S. cerevisiae sgs1 mgt1 strain, stronger effect = higher value
Method in brief: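 Compounds are added to genetically altered yeast, and growth is compared with cultures given vehicle alone to give percent inhibition.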

[9] = NCI Yeast Anticancer Drug Screen. Data for the CLN2oe strain (AID 163);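 further: 0% = growth of vehicle-only control cultures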; settings: S. cerevisiae CLN2oe strain, stronger effect = higher value
Method in brief: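 Whole-cell yeast growth assay. A strain engineered for altered cell-cycle control received compound, and inhibition relative to vehicle-treated cultures was recorded.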

[10] = NCI Yeast Anticancer Drug Screen. Data for the cln2 rad14 strain (AID 165);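 further: 0% = growth equal to vehicle treated cultures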; settings: S. cerevisiae cln2 rad14 strain, stronger effect = higher value
Method in brief: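 Yeast strain cln2 rad14, bearing defects in cell cycle control and DNA repair, serves as the test system; values reflect growth inhibition compared with vehicle.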

[11] = NCI Yeast Anticancer Drug Screen. Data for the bub3 strain (AID 167); settings: S. cerevisiae bub3 mutant strain, stronger effect = higher value
Method in brief: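 Compounds were applied to a genetically altered yeast strain carrying a cell-cycle control defect. Growth inhibition was scored against vehicle-treated controls.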

[12] = NCI Yeast Anticancer Drug Screen. Data for the wt2 strain (AID 169);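 further: 0% = growth of vehicle-treated yeast cultures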; settings: S. cerevisiae wt2 strain growth inhibition, stronger effect = higher value
Method in brief: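 Treated yeast vs. vehicle-treated yeast: growth inhibition determined.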

[13] = NCI Yeast Anticancer Drug Screen. Data for the mlh1 strain (AID 171);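 further: 0% = growth of vehicle-treated control cultures of the same strain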; settings: S. cerevisiae mlh1 strain growth inhibition, stronger effect = higher value
Method in brief: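 A yeast strain with a defined genetic lesion serves as the test organism. Cultures receive compound or vehicle, and growth is measured.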

[14] = NCI Yeast Anticancer Drug Screen. Data for the sgs1 strain (AID 173);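 further: 0% = growth of vehicle-only control cultures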; settings: S. cerevisiae sgs1 mutant, stronger effect = higher value
Method in brief: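 A genetically defined yeast mutant is incubated with the test compound, and its growth is compared to that of the same strain given vehicle.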

[15] = NCI Yeast Anticancer Drug Screen. Data for the mlh1 rad18 strain (AID 175); settings: S. cerevisiae mlh1 rad18 strain growth inhibition, stronger effect = higher value
Method in brief: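 Steps: expose repair-defective yeast to compound; measure growth; express inhibition against vehicle-treated controls.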

[16] = NCI Yeast Anticancer Drug Screen. Data for the rad18 strain (AID 177); settings: S. cerevisiae rad18 mutant growth inhibition, stronger effect = higher value
Method in brief: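 Measured value is growth inhibition of a yeast strain bearing a DNA repair alteration, referenced to vehicle-treated cells.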

[17] = at 5.0 µM (retest, dose inferred, filed as 0.5)
[18] = at 50.0 µM (retest, dose inferred, filed as 5.0)

Measured: growth inhibition

O=C(O)C1CCCCC1c1c2ccc(=O)c(O)c-2oc2c(O)c(O)ccc12 (stereo unspecified)
inactive: [1]; at 1.2 µM -18% | [1]; at 3.7 µM -26% | [1]; at 11.0 µM -20% | [1]; at 33.0 µM 24% | [2]; at 1.2 µM -17% | [2]; at 3.7 µM -11% | [2]; at 11.0 µM -3% | [2]; at 33.0 µM 32% | [3]; at 1.2 µM -9% | [3]; at 3.7 µM 0% | [3]; at 11.0 µM -24% | [3]; at 33.0 µM -39% | [3]; at 100.0 µM -48% | [4]; at 1.2 µM 11% | [4]; at 3.7 µM 10% | [4]; at 11.0 µM 15% | [4]; at 33.0 µM 53% | [5]; at 1.2 µM -12% | [5]; at 3.7 µM -22% | [5]; [17] 9% | [5]; at 11.0 µM -16% | [5]; at 33.0 µM 28% | [6]; at 1.2 µM -38% | [6]; at 3.7 µM -32% | [6]; [17] -7% | [6]; at 11.0 µM -13% | [6]; at 33.0 µM 46% | [7]; at 1.2 µM -17% | [7]; at 3.7 µM -7% | [7]; at 11.0 µM -9% | [7]; at 33.0 µM 19% | [8]; [17] 7% | [8]; at 50.0 µM 59.4% | [9]; at 1.2 µM 15% | [9]; at 3.7 µM 28% | [9]; at 11.0 µM 23% | [9]; at 33.0 µM 67% | [10]; [17] -21% | [10]; at 50.0 µM 56.2% | [11]; at 1.2 µM 0% | [11]; at 3.7 µM 6% | [11]; [17] -7% | [11]; at 11.0 µM 12% | [12]; at 1.2 µM -32% | [12]; at 3.7 µM -23% | [12]; at 11.0 µM -25% | [12]; at 33.0 µM 13% | [13]; at 1.2 µM -30% | [13]; at 3.7 µM -9% | [13]; at 11.0 µM -33% | [13]; at 33.0 µM 38% | [14]; at 1.2 µM -11% | [14]; at 3.7 µM -20% | [14]; at 11.0 µM -16% | [14]; at 33.0 µM 33% | [15]; [17] -3% | [16]; at 1.2 µM -8% | [16]; at 3.7 µM 5% | [16]; at 11.0 µM 2% | [16]; at 33.0 µM 20%
active: [1]; at 100.0 µM 79% | [2]; at 100.0 µM 82% | [4]; at 100.0 µM 86% | [5]; [18] 77% | [5]; at 50.0 µM 77.8% | [5]; at 100.0 µM 77% | [6]; [18] 80% | [6]; at 50.0 µM 82.1% | [6]; at 100.0 µM 85% | [7]; at 100.0 µM 84% | [8]; [18] 80% | [9]; at 100.0 µM 86% | [10]; [18] 74% | [11]; at 33.0 µM 72% | [11]; [18] 80% | [11]; at 50.0 µM 87.2% | [11]; at 100.0 µM 86% | [12]; at 100.0 µM 73% | [13]; at 100.0 µM 74% | [14]; at 100.0 µM 74% | [15]; [18] 84% | [15]; at 50.0 µM 75.3% | [16]; at 100.0 µM 80%

O=[N+]([O-])c1ccc2c(c1)C(N1CCN(CCO)CC1)Cc1ccc(F)cc1S2 (stereo unspecified)
inactive: [1]; at 1.2 µM -2% | [1]; at 3.7 µM -2% | [1]; at 11.0 µM -3% | [1]; at 33.0 µM -2% | [1]; at 100.0 µM 18% | [2]; at 1.2 µM -2% | [2]; at 3.7 µM -3% | [2]; at 11.0 µM -3% | [2]; at 33.0 µM -3% | [2]; at 100.0 µM 15% | [3]; at 1.2 µM -2% | [3]; at 3.7 µM -1% | [3]; at 11.0 µM -1% | [3]; at 33.0 µM -1% | [3]; at 100.0 µM 1% | [4]; at 1.2 µM -1% | [4]; at 3.7 µM -3% | [4]; at 11.0 µM -5% | [4]; at 33.0 µM -4% | [4]; at 100.0 µM 34% | [5]; at 1.2 µM 1% | [5]; at 3.7 µM 1% | [5]; [17] 3% | [5]; at 11.0 µM 1% | [5]; at 33.0 µM 2% | [5]; at 50.0 µM 44.2% | [5]; at 100.0 µM 62% | [6]; at 1.2 µM -8% | [6]; at 3.7 µM -2% | [6]; [17] 0% | [6]; at 11.0 µM -4% | [6]; at 33.0 µM -4% | [6]; [18] 48% | [6]; at 50.0 µM -3.7% | [6]; at 100.0 µM 8% | [7]; at 1.2 µM -2% | [7]; at 3.7 µM -1% | [7]; at 11.0 µM 1% | [7]; at 33.0 µM 15% | [8]; [17] 13% | [9]; at 1.2 µM -6% | [9]; at 3.7 µM -5% | [9]; at 11.0 µM 0% | [9]; at 33.0 µM 1% | [9]; at 100.0 µM 20% | [10]; [17] 2% | [10]; [18] 43% | [11]; at 1.2 µM -1% | [11]; at 3.7 µM -4% | [11]; [17] -2% | [11]; at 11.0 µM 0% | [11]; at 33.0 µM -5% | [11]; at 50.0 µM -1.1% | [11]; at 100.0 µM 24% | [12]; at 1.2 µM -2% | [12]; at 3.7 µM -3% | [12]; at 11.0 µM -3% | [12]; at 33.0 µM -3% | [12]; at 100.0 µM 36% | [13]; at 1.2 µM -3% | [13]; at 3.7 µM -3% | [13]; at 11.0 µM -2% | [13]; at 33.0 µM -3% | [13]; at 100.0 µM 35% | [14]; at 1.2 µM -1% | [14]; at 3.7 µM -1% | [14]; at 11.0 µM -2% | [14]; at 33.0 µM 0% | [15]; [17] 0% | [15]; [18] -13% | [15]; at 50.0 µM 44.4% | [16]; at 1.2 µM -3% | [16]; at 3.7 µM -5% | [16]; at 11.0 µM -3% | [16]; at 33.0 µM 0% | [16]; at 100.0 µM 64%
active: [5]; [18] 71% | [7]; at 100.0 µM 93% | [8]; [18] 90% | [8]; at 50.0 µM 72.8% | [10]; at 50.0 µM 78.6% | [11]; [18] 79% | [14]; at 100.0 µM 80%
